Values joined by “and” are separate entries in the source; they are usually repeats but may differ in a detail not shown here. Identical values can stand only once. Records with an inconclusive call do not appear. A call without a number means that no potency is given here. A structure can be active in one record and inactive in another. Active and inactive are the calls of the source. The call rests on the fitted dose curve; in most records, active means well fitted curve in the direction sought with a large enough effect; inconclusive means small, poorly fitted or top-dose-only effect, or another doubt; inactive means no such curve, though single readings can be large; an effect the other way counts as inactive or inconclusive.
Tests used:
[1] = target: Glutathione peroxidase 1 (Homo sapiens) (UniProt P07203); experiment: Primary qHTS Assay for Inhibitors of Recombinant Selenoprotein Glutathione Peroxidase 1 (GPX1) (AID 1845191); further: nearly all actives have a fitted effect of over 65% in size
Sequence of Glutathione peroxidase 1 (Homo sapiens) (P07203 whole entry, looked up): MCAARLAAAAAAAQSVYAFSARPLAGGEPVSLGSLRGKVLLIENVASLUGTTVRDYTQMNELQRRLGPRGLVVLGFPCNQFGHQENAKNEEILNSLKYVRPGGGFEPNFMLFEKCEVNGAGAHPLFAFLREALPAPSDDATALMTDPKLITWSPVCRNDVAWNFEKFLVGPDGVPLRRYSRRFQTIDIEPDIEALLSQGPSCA
Method in brief: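 10 nM GPX1 + cpd, 30 min RT; start w/ 1 mM GSH, 0.5 mM cumene hydroperoxide, 0.5 mM NADPH, 100 nM GR, 0.01% BSA; buffer 50 mM Tris-HCl pH 7.5, 2 mM EDTA, 150 mM NaCl; Fl 340/450, 0 & 15 min.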

[2] = target: Phospholipid hydroperoxide glutathione peroxidase GPX4 (Homo sapiens) (UniProt P36969); experiment: Primary qHTS Assay for Inhibitors of Recombinant Selenoprotein Glutathione Peroxidase 4 (GPX4) (AID 1845192); further: nearly all actives have a fitted effect of over 65% in size; further: potency means the concentration at half of the fitted maximal effect; on activity change, negative = inhibition: series mostly up to about 50 µM
Sequence of Phospholipid hydroperoxide glutathione peroxidase GPX4 (Homo sapiens) (P36969 whole entry, looked up): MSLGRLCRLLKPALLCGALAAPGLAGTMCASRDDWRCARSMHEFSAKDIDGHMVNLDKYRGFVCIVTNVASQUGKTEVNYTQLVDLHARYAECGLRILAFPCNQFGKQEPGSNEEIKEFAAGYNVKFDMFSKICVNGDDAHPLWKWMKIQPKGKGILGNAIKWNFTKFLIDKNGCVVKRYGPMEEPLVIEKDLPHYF
Method in brief: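 NADPH consumption, followed by fluorescence at 340/450 nm between 0 and 15 min, reports GPX4 activity via coupled glutathione reductase (100 nM). Enzyme 200 nM was pre-exposed to compound 30 min; 0.5 mM cumene hydroperoxide and 1 mM GSH served as substrates.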

[3] = target: Luciferin 4-monooxygenase (Photinus pyralis) (UniProt P08659); experiment: Primary firefly luciferase (FLuc) qHTS assay for identification of artifact compounds. (AID 1845220); further: nearly all actives have a fitted effect of over 60% in size; further: potency means the concentration at half of the fitted maximal effect; on activity change, negative = inhibition: series mostly up to about 54 µM
Method in brief: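 Compounds sat 15 min at room temperature with 10 uM luciferin and 10 uM ATP (pH 7.6 Tris acetate). Firefly luciferase (10 nM final) was then added, and luminescence was read 5 min later. Data normalized to no-enzyme and DMSO controls were Hill-fitted.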

[4] = Primary fluorescence-based thiol-reactive (MSTI) qHTS assay for identification of artifact compounds. (AID 1845221); further: nearly all actives have a fitted effect of over 65% in size; further: potency means the concentration at half of the fitted maximal effect;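 on activity change, negative = thiol reactive: series mostly up to about 54 µM; thiol-reactive compounds lower the probe fluorescence signal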
Method in brief: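 Thiol-reactive compounds detected by quenching of 4 uM MSTI fluorescence (525/598 nm) after 1 h room-temperature dark incubation in PBS pH 7.4, 2% DMSO. qHTS titration; percent inhibition Hill-fitted against Acetyl-MSTI/MSTI controls.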

[5] = system: Nanoluciferase (engineered Oplophorus gracilirostris luciferase); experiment: Primary Nanoluciferase (NLuc) qHTS assay for identification of artifact compounds. (AID 1845222); further: series mostly up to about 54 µM
Method in brief: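 Luminescence from secreted NLuc (filtered, 1:55-diluted S16 cell medium) read 5 min after Nano-Glo substrate; compounds preincubated 15 min, RT. Hill fits of inhibition normalized to DMSO and no-enzyme.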

## CC1=CC(=O)CC(C)(C)[C@@]1(O)/C=C/C(C)O[C@@H]1O[C@H](CO)[C@@H](O)[C@H](O)[C@H]1O (some centres undefined)
[1]
  Potency: inactive
[2]
  Potency: inactive
[3]
  Potency: inactive
[4]
  Potency: inactive
[5]
  Potency: inactive

## Cn1cc(Nc2cnccc2C(=O)O)c2cccnc21
[1]
  Potency: inactive
[2]
  Potency: inactive
[3]
  Potency: inactive
[4]
  Potency: inactive

## COc1cnc(-n2cnc(C)n2)c2[nH]cc(C(=O)C(=O)N3CCN(C(=O)c4ccccc4)CC3)c12
[1]
  Potency: inactive
[2]
  Potency: inactive
[3]
  Potency: inactive
[4]
  Potency: inactive
[5]
  Potency: inactive

## COC(=O)CCC1(C)C(C(C)(C)O)C(O)CC2(C)Oc3c(C)c4c(c(OC)c3CC21)C(=O)OC4 (centres undefined)
[1]
  Potency: inactive
[2]
  Potency: inactive
[3]
  Potency: inactive
[4]
  Potency: inactive
[5]
  Potency: inactive

## CC(C)N(CCCNC(=O)Nc1ccc(C(C)(C)C)cc1)C[C@H]1O[C@@H](n2ccc3c(N)ncnc32)[C@H](O)[C@@H]1O
[1]
  Potency: inactive
[2]
  Potency: inactive
[3]
  Potency: inactive
[4]
  Potency: inactive
[5]
  Potency: inactive

## O=C(O)Cn1nnc(-c2ccc(CN(CCCCOc3ccc(CN4CCCC4)cc3)CCc3ccccc3)cc2)n1
[1]
  Potency: inactive
[2]
  Potency: inactive
[3]
  Potency: inactive
[4]
  Potency: inactive
[5]
  Potency: inactive

## CC1(C)CC=C(C#Cc2ccccc2)c2cc(/C=C/c3ccc(C(=O)O)cc3)ccc21
[1]
  Potency: inactive
[2]
  Potency: inactive
[3]
  Potency: 10.7 µM (active)
[4]
  Potency: inactive
[5]
  Potency: inactive

## CC1(C)C(=O)N2c3ccccc3C(O)(CC(C(=O)O)n3cnc4ccccc4c3=O)C2N1O (centres undefined)
[1]
  Potency: inactive
[2]
  Potency: inactive
[3]
  Potency: inactive
[4]
  Potency: inactive
[5]
  Potency: inactive

## C[C@@H]1O[C@@H](O[C@H]2[C@H](OC(=O)[C@]34CCC(C)(C)C[C@H]3C3=CCC5[C@@]6(C)CC[C@H](O[C@@H]7O[C@H](CO[C@@H]8OC[C@H](O)[C@H](O)[C@H]8O[C@@H]8OC[C@@H](O)[C@H](O)[C@H]8O)[C@@H](O)[C@H](O)[C@H]7O)C(C)(C)C6CC[C@@]5(C)[C@]3(C)C[C@H]4O)O[C@H](CO)[C@@H](O)[C@@H]2O)[C@H](O[C@@H]2O[C@H](CO)[C@@H](O)[C@H](O)[C@H]2O)[C@H](O)[C@H]1O[C@@H]1OC[C@@H](O)[C@H](O[C@@H]2OC[C@@H](O)[C@H](O)[C@H]2O)[C@H]1O (some centres undefined)
[1]
  Potency: inactive
[2]
  Potency: inactive
[3]
  activity change, negative = inhibition: 2.11% [at 6.45 µM] (inactive)
[4]
  activity change, negative = thiol reactive: 385% [at 6.41 µM] (inactive)
[5]
  activity, negative = inhibition: 3.87% [at 6.45 µM] (inactive)

## Cc1cc(CO)c(O)c(C(=O)CC2CC(=O)NC(=O)C2)c1
[1]
  Potency: inactive
[2]
  Potency: inactive
[3]
  Potency: inactive
[4]
  Potency: inactive
[5]
  Potency: inactive

## C=C1C(O)CC2C(C(=O)O)=COC(OC3OC(CO)C(O)C(O)C3OC(=O)/C=C\c3ccc(O)cc3)C12 (centres undefined)
[1]
  Potency: inactive
[2]
  Potency: inactive
[3]
  Potency: inactive
[4]
  Potency: 4.62 µM (active)
[5]
  Potency: inactive

## C/C=C(\C)C(=O)OC1C2(O)CC3=C4CC(=O)OC(c5ccoc5)C4(C)CCC3C(C)(C2=O)C(C(OC(C)=O)C(=O)OC)C1(C)C (centres undefined)
[1]
  Potency: inactive
[2]
  Potency: inactive
[3]
  Potency: inactive
[4]
  Potency: inactive
[5]
  Potency: inactive

## C[C@@H]1C[C@@H](O)[C@@]23CO[C@]2(CO)CCC[C@@H]3[C@@]12C[C@@H](c1ccoc1)OC2=O
[1]
  Potency: inactive
[2]
  Potency: inactive
[3]
  Potency: inactive
[4]
  Potency: inactive
[5]
  Potency: inactive

## O=C(/C=C/c1ccc(O)cc1)OCC1OC(O)C(OC2OC(CO)C(O)C(O)C2O)C(O)C1O (centres undefined)
[1]
  Potency: inactive
[2]
  Potency: inactive
[3]
  Potency: inactive
[4]
  Potency: inactive
[5]
  Potency: inactive

## C[C@@]1(C(=O)O)CCC[C@@]2(C)C3=CC[C@H]4C[C@@]3(CC[C@H]12)CC4(O)CO (some centres undefined)
[1]
  Potency: inactive
[2]
  Potency: inactive
[3]
  Potency: inactive
[4]
  Potency: inactive
[5]
  Potency: inactive

## CC(O)C1NC(=O)C2CCCN2C1=O (centres undefined)
[1]
  Potency: inactive
[2]
  Potency: inactive
[3]
  Potency: inactive
[4]
  Potency: inactive
[5]
  Potency: inactive

## COc1ccc(C2(O)c3c(ccc4c3OC(C)(CCC=C(C)C)C=C4)NC(=O)C2OC)cc1 (centres undefined)
[1]
  Potency: inactive
[2]
  Potency: inactive
[3]
  Potency: inactive
[4]
  Potency: inactive
[5]
  Potency: inactive

## CC(C)/C=C1/NC(=O)C(C(C)C)n2c1nc1c(O)cccc1c2=O (centres undefined)
[1]
  Potency: inactive
[2]
  Potency: inactive
[3]
  Potency: inactive
[4]
  Potency: inactive
[5]
  Potency: inactive

## C=C1C2CCC3C(CCC4[C@@]3(C)CCC[C@@]4(C)C(=O)O)(C2)[C@@H]1OC(=O)/C(C)=C\C (some centres undefined)
[1]
  Potency: inactive
[2]
  Potency: inactive
[3]
  Potency: inactive
[4]
  Potency: inactive
[5]
  Potency: inactive

## COc1cccc(CN(C(=O)CC(C)(C)C)C2CC(C(=O)N3CCNCC3)N(Cc3ccc4c(c3)OCO4)C2)c1 (centres undefined)
[1]
  Potency: inactive
[2]
  Potency: inactive
[3]
  Potency: inactive
[4]
  Potency: inactive
[5]
  Potency: inactive

## COc1cc([C@H]2OC[C@](O)(Cc3ccc(O[C@@H]4O[C@H](CO)[C@@H](O)[C@H](O)[C@H]4O)c(OC)c3)[C@@H]2CO)ccc1O
[1]
  Potency: inactive
[2]
  Potency: inactive
[3]
  Potency: inactive
[4]
  Potency: inactive
[5]
  Potency: inactive

## C=C1CC[C@]2(C(=O)O[C@@H]3O[C@H](CO)[C@@H](O)[C@H](O)[C@H]3O)CC[C@]3(C)C(=CCC4[C@@]5(C)C[C@H](O)[C@@H](O[C@@H]6O[C@H](C(=O)O)[C@@H](O)[C@H](O)[C@H]6O)[C@](C)(C=O)C5CC[C@]43C)C2C1 (some centres undefined)
[1]
  Potency: inactive
[2]
  Potency: inactive
[3]
  outcome: inactive [at 11.6 µM]
[4]
  activity change, negative = thiol reactive: 113% [at 11.5 µM] (inactive)
[5]
  activity, negative = inhibition: 1.82% [at 11.6 µM] (inactive)

## Cc1cc(-n2c(=O)[nH]c(=O)n(C)c2=O)ccc1Oc1ccc(SC(F)(F)F)cc1
[1]
  Potency: inactive
[2]
  Potency: inactive and 15.8 µM (active)
[3]
  Potency: inactive
[4]
  Potency: inactive
[5]
  Potency: inactive

Reference: PubChem BioAssay (NCATS)
